Laboratory results taken from PubChem BioAssay AID720519 (National Center for Advancing Translational Sciences (NCATS), 2013).
Records with an inconclusive call do not appear. Calls of active or inactive are those of the source. Calls follow the shape of the dose curve; as a rule, active = well fitted activation curve with a large enough effect; inconclusive = small, poorly fitted or top-dose-only effect; inactive = flat fitted curve, though single readings scatter.

test: qHTS for Inhibitors of Cell Surface uPA Generation: Confirmatory Assay for Cherry-picked Compounds; conditions: cell surface uPA activity generation, qHTS confirmation; series mostly up to 115 µM
Outline: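 RAW 264.7 cells at 4000/well, incubated overnight, then treated with compounds. After 24 h at 37 C, viability was read by ATPlite luminescence. An increase in signal indicates blocked uPA-dependent LF entry.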
Potency is read from the fitted curve at half-maximal effect.

Potency, inactive:
COc1ccc(OC)c(NC(=O)C2CCCN2C(=O)C2CCC(C)CC2)c1 (stereo not drawn), Cc1ccc(S(=O)(=O)N2CCOCC2)cc1NC(=O)CSc1nc(N)cc(N)n1, CCOC(=O)Cn1c(=O)cc(C)c2cccc(C)c21, O=C(Nc1c(C(=O)O)oc2ccc(Br)cc12)c1ccccc1, COc1ccc(OC)c(S(=O)(=O)N2CCC(NC(=O)c3ccccc3)CC2)c1, CCCCn1c(N)c(N(CCC(C)C)C(=O)c2sc3nc4n(c(=O)c3c2C)CCC4)c(=O)[nH]c1=O, CC1CCCN(C(=O)c2ccc(CNc3c(N4CCCCC4)c(=O)c3=O)cc2)C1 (stereo not drawn), CCCC1=NN(C(=O)Cc2ccc(OC)cc2)C(O)(C(F)(F)F)C1 (stereo not drawn), CC(C)Cn1cnc2c1c(=O)[nH]c(=O)n2Cc1ccccc1, Cc1ccccc1OCCC(=O)NNC(=O)c1ccccc1F, COc1ccc(NC(=O)CC(C)CC(=O)NCc2ccccc2)c(OC)c1 (stereo not drawn), Cc1cc(C)n2c(SCC#N)nnc2n1, Cc1nc(SCC(=O)NCCN2C(=O)CSC2=O)nc(C)c1C, [N-]=[N+]=NC1C[C@H](n2ccc(=O)[nH]c2=O)O[C@@H]1CO (stereo partly drawn), CC(=O)NS(=O)(=O)c1ccc(NC(=O)c2cccc(OCc3c(C)noc3C)c2)cc1, CC(C)CNC(=O)COC(=O)CCC(=O)c1cccs1, O=C(NNC(=O)C1CC(c2cccs2)=NO1)Nc1ccccc1 (stereo not drawn), COc1ccc(-c2cc3nc(C)cc(-c4ccc(OC)cc4)n3n2)cc1, CC(/C=C/C1(O)C(C)CC(O)CC1(C)C)OC1OC(CO)C(O)C(O)C1O (stereo not drawn), Nc1nc2ccc(Br)cc2o1, CCCCn1c(-c2cccnc2)nc2cc3[nH]c(=O)c(C(C)C)nc3cc21, COc1ccc(CCN=c2c([N+](=O)[O-])nn(-c3cccc(C)c3)n2O)cc1OC, O=C(NCCc1ccccc1)C1CCC(=O)N(Cc2cccc(C(F)(F)F)c2)C1 (stereo not drawn), O=C(CSc1nncs1)NC(=O)NCc1ccco1, Cc1oc(-c2ccccc2F)nc1CS(=O)(=O)CC(=O)NC1CCCC(C)C1C (stereo not drawn), COc1ccc(NC(=O)c2nn(C)c3c2CS(=O)(=O)c2ccccc2-3)cc1, CC1C2=C(CC(C)(C)CC2=O)NC2=C1C(=O)CC(C)(C)C2, Cc1ccc(CN2CCN(Cc3cc4ccccc4o3)CC2CCO)cc1 (stereo not drawn), CCC(=O)N1CCC(NC(=O)Nc2ccc(OC(F)(F)F)cc2)CC1, CN(C(=O)CCn1c(=S)oc2ccccc21)c1ccc(F)cc1, COc1ccc(C(=O)NCCCN2CCOCC2)cc1, O=C(C1CCCCN1S(=O)(=O)c1ccc(F)cc1)N1CCN(c2ccccc2F)CC1 (stereo not drawn), COc1ccc(C2NC(=O)CCC2[N+](=O)[O-])c(OC)c1OC (stereo not drawn), CCCNC(=O)COc1coc(CN2CCN(c3ccccc3OC)CC2)cc1=O, Cc1ccc(CC2CC(=O)N(c3cc(C)ccc3C)C2=O)cc1 (stereo not drawn), CCOC(=O)CN1C(=O)N[C@@H](c2ccccc2)C(C(C)=O)=C1C, CC(C)(C)OC(=O)N(Cc1ccccc1)Cc1ccccc1OCc1cccc(NC(=O)C2CC2)c1

Potency, active:
Cc1ccc(Nc2cc(C)c3ccc(O)cc3n2)cc1C 6.56 µM
